Lmaj promast – inhibitors of Leishmania major promastigote growth; Leishmania major promastigotes, resazurin fluorescence viability; inhibition, % at 10 µM; 9% of 200,000 active; in the data active = inhibition above about 50%;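 also: promastigotes grown with compound for 44 hours at 28 °C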
Autophagy HCS – modulators of autophagy | calls only at 10 µM (by protocol) | 0.98% of 190,000 active | MEF GFP-LC3 puncta imaging; test concentration mostly 10 µM | AID 463193;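 active = percentage of spot-positive cells more than 3 SD above its plate mean, without a fluorescence outlier flag or 80% toxicity; inconclusive = no clear call, values can overlap the other calls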
Ins promoter up – MIN6 insulin promoter up-regulation | MIN6 insulin promoter-GFP reporter, high-content imaging; active compounds read high | z-score at 5 µM | 0.3% of 190,000 active | AID 1625;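 active = z-score above 3 at 5 µM with at least 500 cells counted in the well; inconclusive = wells under 500 cells, flagged as cytotoxic or low count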
INS promoter inh – TRM-6 insulin promoter activity inhibition; TRM-6 cells (human fetal islet line), insulin promoter-eGFP reporter, imaging; reporter expression induced with tamoxifen; inhibition, % at 2 µM; 0.9% of 130,000 active; AID 1273;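 active = inhibition above the mean plus 3 SD, with well images judged a real hit on visual review, cut at about 60% in these data, passing the limit was not always enough; inconclusive = inhibition over the cutoff but images rejected on review; inactive = inhibition not above the cutoff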
WT yeast gro inh – growth inhibition of WT yeast, mitochondrial fusion screen. mitochondrial fusion phenotypic screen, WT strain. 2.1% of 190,000 active. inhibition, % at 10 µM. AID 1362; in the data active = inhibition above about 58%; tested in S. cerevisiae
Hits are given with their value; . = inactive; ? = inconclusive; / = not tested or not shown; + = active, no number. In the library only some 11% were active in any assay of this set; here they are far more common.

SMILES	Lmaj promast	Autophagy HCS	Ins promoter up	INS promoter inh	WT yeast gro inh
CC(C)c1ccc(CNc2ccc(N3CCOCC3)cc2)cc1	81	.	.	.	.
CC1(C)C([N+](=O)[O-])C(c2ccc(Cl)cc2)NC(c2ccc(Cl)cc2)C1[N+](=O)[O-] (stereo unspecified)	.	.	.	/	.
COC(=O)C1C(=O)C2=C(CC1C)NC(C)=C(C(=O)OC1CCCC1)C2c1ccc(N(C)C)cc1 (stereo unspecified)	59	.	.	.	.
O=C(CCSCc1ccccc1Cl)N1CCN(c2cccc(Cl)c2)CC1	68.5	.	/	.	60.7
O=C(C1CCCCC1)N(Cc1nc2sc3c(c2c(=O)[nH]1)CCCC3)Cc1cccs1	.	.	.	.	59
CCOC(=O)N1CCN(CCC(=O)Nc2ccc(Br)cc2)CC1	.	.	.	/	.
O=C(N/N=C/c1cccnc1)c1cc2c(ccc3ccccc32)o1	.	.	.	/	.
CN(C)c1ccc(O)c2c1CC1CC3[C@@H](N(C)C)C(=O)C(C(N)=O)=C(O)[C@]3(O)C(=O)C1=C2O (stereo partly specified)	83	.	/	.	60
O=C(CSc1nnnn1-c1ccc2c(c1)OCCO2)N1CCN(C(=O)c2ccco2)CC1	.	.	.	/	.
O=C(c1ccco1)N1CCCN(Cc2nc(Cc3ccccc3)no2)CC1	.	.	.	/	.
CCOCCCNC(=O)/C(C#N)=C/c1ccc([N+](=O)[O-])o1	101	.	.	/	91
Cc1onc(-c2ccccc2Cl)c1C(=O)N(Cc1nc(-c2ccccc2)no1)C1CCCCC1	54	.	.	.	.
COc1ccccc1Nc1nnc(SCc2nnc(-c3cc(OC)c(OC)c(OC)c3)o2)s1	.	.	.	.	.
S=C(Nc1ccc(Cl)cc1)NC1CC2CCC(C1)N2Cc1ccccc1 (stereo unspecified)	99.7	.	.	/	.
COC(=O)c1cn(C(=O)/C=C/c2ccc(OC)c(OC)c2)c2ccccc12	.	.	.	/	.
Cc1cc(C)c(S(=O)(=O)N2CCCCC2)c(C)c1N(C)S(=O)(=O)c1ccccc1	.	.	.	.	.
S=C(Nc1ccc2cn[nH]c2c1)Nc1ccc(Cl)cc1Cl	.	.	/	.	.
Cc1cccc(OCCOCCN2CCNCC2)c1C	.	.	.	.	.
CCOC(=O)CN(C(=O)COc1ccc2c(C)cc(=O)oc2c1)c1ccc(OCC)cc1	.	.	.	/	.
Cc1ccc(Cl)cc1NC(=O)c1ccc(NC(=O)CCC(=O)O)cc1	53.4	.	.	.	.
COC(=O)c1c(NC(NC(C)=O)C(Cl)(Cl)Cl)sc2c1CCCC2 (stereo unspecified)	.	.	.	.	.
CC[N+]1(CC)CC2=Cc3c(ccc4ccccc34)C(C)C2C1 (stereo unspecified)	/	/	.	/	/
CC1=CC2CC1C1C(=O)N(c3ccc(S(=O)(=O)Nc4nc(C)cc(C)n4)cc3)C(=O)C21 (stereo unspecified)	52	.	.	.	.
COc1ccc(C)cc1S(=O)(=O)N(CC(=O)Nc1cc([N+](=O)[O-])ccc1C)c1ccc(C)c(C)c1	99	.	.	/	.
O=C(Nc1nnc(-c2ccco2)o1)c1ccc([N+](=O)[O-])s1	.	.	.	.	.
SMILES	Lmaj promast	Autophagy HCS	Ins promoter up	INS promoter inh	WT yeast gro inh
CN(C)CCCn1c(SCC(=O)N2c3ccccc3Sc3ccccc32)nc2ccccc2c1=O	100.5	.	.	/	.
Cc1cccc(-c2noc(CN(C(=O)c3c(-c4ccccc4Cl)noc3C)C(C)C)n2)c1	.	.	.	/	.
CCN(CC)C(=O)CSc1nc2c(sc(=S)n2CC)c(=O)n1-c1ccccc1	59.5	.	.	.	.
O=C1CC(c2ccc(Cl)c([N+](=O)[O-])c2)c2ccc3ccccc3c2N1 (stereo unspecified)	100	.	.	.	.
CCn1cc([N+](=O)[O-])c(C(=O)Nc2ccc3c(c2)OCCO3)n1	.	.	.	/	.
CC(C)c1nc(NCc2ccccc2)c(C#N)c2c1CCCC2	.	.	.	.	.
CCc1ccc(C(=O)COC(=O)c2cncc(Br)c2)cc1	.	.	.	/	.
CN1C[C@@H]2C(c3ccc(Cl)nc3)C3(c4ccccc4)CC2(C3)[C@H]1c1ccccc1 (stereo partly specified)	/	/	.	/	/
COc1ccccc1N1CCN(CC(O)COc2c(OC)cccc2OC)CC1 (stereo unspecified)	.	.	.	/	.
COc1cc(/C=C/C(=O)Nc2cc(S(=O)(=O)N3CCOCC3)ccc2N2CCCC2)cc(OC)c1OC	.	.	/	/	.
Cc1ccc2[nH]c(=O)c(CN(C(=O)c3cccc([N+](=O)[O-])c3)C(C)C)cc2c1	/	/	.	/	/
COc1cc(Cl)c(C)cc1NC(=O)c1cccc(OC)c1OC	.	.	.	/	.
COc1cccc(-c2cc(C(=O)Nc3c(C)nn(Cc4ccccc4)c3C)no2)c1	.	.	/	.	.
Cc1cccc(Nc2nc(N)c([N+](=O)[O-])c(N3CC(C)CC(C)C3)n2)c1 (stereo unspecified)	92.8	.	.	.	95.9
O=C(COC(=O)COc1ccc(Cl)cc1)Nc1ccc(N2CCOCC2)cc1	.	.	.	/	.
CC1CCC(N2CCN(S(C)(=O)=O)CC2)CC1 (stereo unspecified)	88.9	.	.	.	.
CCOC(=O)C1(Cc2cccc(OC)c2)CCN(Cc2cccc3c2OCO3)CC1	53.9	.	.	/	.
Cc1ccc2c(N)c(C#N)sc2n1	.	.	.	.	87
CCN(CC)CCOCCOc1cc(C)c(Cl)c(C)c1	99	.	.	.	.
CCCC[C@@H]1C[C@H]1[C@@H](NC(=O)c1cccs1)c1ccc(Cl)cc1	.	.	.	.	70.0
CSC1=NCCN1C(=O)c1cccs1	.	.	.	/	.
CCCn1nnc(NC(=O)c2cc(Br)cc(Br)c2OC)n1	.	.	.	.	.
CC1CCCCC1NCc1cccc([N+](=O)[O-])c1 (stereo unspecified)	83.0	.	.	.	.
O=S(=O)(/N=C(/c1ccccc1)N1CCCCCC1)c1ccccc1	.	.	.	/	.
CC(=O)c1cccc(NC(=O)Nc2c(C)nn(C)c2C)c1	.	+	.	.	.
SMILES	Lmaj promast	Autophagy HCS	Ins promoter up	INS promoter inh	WT yeast gro inh
O=C(Cn1nnc(-c2cccs2)n1)N1c2ccccc2Sc2ccc(C(F)(F)F)cc21	.	.	/	80	.
C=CCOc1ccc2nnc(C)n2n1	.	.	.	.	.
O=C(Nn1c(Cc2ccccc2)nc2ccccc2c1=O)c1c(O)c2cccc3c2n(c1=O)CCC3	.	.	/	.	68
Cn1c(SCc2cccc([N+](=O)[O-])c2)nc2c(c1=O)SCC2	.	.	.	/	.
CC1CCC(NC(=O)c2ccc(NC(=O)c3ccc(=O)[nH]c3)cc2)CC1 (stereo unspecified)	.	.	.	.	.
CCCCc1ccc(S(=O)(=O)NCCc2ccncc2)cc1	84	.	.	.	.
Cc1cccc(C)c1NC(=S)N(Cc1ccccc1)Cc1cccs1	58	.	.	.	73
